Screens deposited in PubChem BioAssay by National Center for Advancing Translational Sciences (NCATS).
ALOX12 inh: ALOX12 (human) lipoxygenase inhibition. P18054. Potency, µM (series often up to 108 µM), most hits filed as inhibitors. 580,000 compounds, 1.1% hits. purified 12hLO, xylenol orange hydroperoxide absorbance. AID 1671190
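Purified human 12hLO at 150 nM in 25 mM Hepes, 0.01% Triton X-100, pH 7.0, preincubated 15 min at room temperature with compound. Reaction started with 40 uM arachidonic acid, 30 min at room temperature. Hydroperoxide measured by Fe-xylenol orange, 573/405 nm absorbance ratio.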
BAZ2B block: inhibitors of human BAZ2B bromodomain; Q9UIF8; AlphaScreen BAZ2B-H3K14Ac peptide displacement; Potency, µM (series often up to 114 µM), hits mostly inhibitors; 360,000 compounds, 4.4% hits; AID 504333; also: nearly all actives have a fitted effect of over 60% in size
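AlphaScreen displacement of biotin-H3(5-23)K14Ac peptide (50 nM final) from BAZ2B (50 nM final) in PBS pH 7.4, 0.01% Tween-20; complex preformed 30 min RT, then compounds (top 110 uM) 30 min RT, beads 20 min dark.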
PLK1 PBD block: inhibitors of human PLK1 polo-box domain binding; 360,000 compounds, 2.8% hits; P53350; AID 720504; Plk1 PBD binding of FITC phosphopeptide, fluorescence polarization; Potency, µM, hits mostly inhibitors; also: series mostly up to about 57 µM; nearly all actives have a fitted effect of over 65% in size
Target sequence (P53350 whole entry, looked up, the tested form may be a part): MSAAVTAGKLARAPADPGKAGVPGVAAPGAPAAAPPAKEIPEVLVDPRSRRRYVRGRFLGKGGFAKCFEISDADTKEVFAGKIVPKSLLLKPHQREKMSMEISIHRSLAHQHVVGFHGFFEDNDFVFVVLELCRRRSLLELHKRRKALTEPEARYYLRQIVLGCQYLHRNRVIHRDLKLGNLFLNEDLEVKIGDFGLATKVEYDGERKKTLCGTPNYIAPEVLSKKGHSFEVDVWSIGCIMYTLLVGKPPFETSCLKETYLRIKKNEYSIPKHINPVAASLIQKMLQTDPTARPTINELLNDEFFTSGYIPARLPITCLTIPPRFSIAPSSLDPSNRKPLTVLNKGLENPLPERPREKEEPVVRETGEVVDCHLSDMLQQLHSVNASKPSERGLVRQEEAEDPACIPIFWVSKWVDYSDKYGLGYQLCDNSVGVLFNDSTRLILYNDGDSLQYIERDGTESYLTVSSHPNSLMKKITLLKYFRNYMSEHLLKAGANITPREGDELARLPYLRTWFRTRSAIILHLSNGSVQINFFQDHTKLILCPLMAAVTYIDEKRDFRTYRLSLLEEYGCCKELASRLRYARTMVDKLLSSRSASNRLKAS
HP1b binding inh: blocks HP1-beta chromodomain binding to methylated histone tails | P83916 | AlphaScreen HP1-beta / biotin-H3K9me3 peptide binding | Potency, µM (highest dose often 114 µM), most hits filed as inhibitors | 390,000 compounds, 0.56% hits; also: nearly all actives have a fitted effect of over 70% in size
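Compound inhibition of the preformed complex between 50 nM HP1-beta and 50 nM biotinylated H3K9me3 peptide was read by AlphaScreen. Buffer was PBS pH 7.4 with 0.01% Tween-20. Incubations ran 30 min at room temperature, with 10 ug/mL donor/acceptor beads.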
JMJD2A Tudor: inhibitors of human JMJD2A Tudor domain. 390,000 compounds, 4.4% hits. Potency, µM (series often up to 114 µM), usual class: inhibitors. AlphaScreen JMJD2A-Tudor / H3K4me3 peptide binding. O75164; also: nearly all actives have a fitted effect of over 50% in size
G9a inh: inhibitors of human histone lysine methyltransferase G9a; G9a H3K9 monomethylation, AlphaScreen, 2 h; Potency, µM (top dose mostly 102 µM), hits mostly inhibitors; 350,000 compounds, 8.8% hits; AID 504332; also: nearly all actives have a fitted effect of over 75% in size
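Chemiluminescent proximity detection of H3K9 monomethylation, read after 10 min bead incubation in the dark. Reaction: 20 nM G9a, 500 nM biotin-H3K9 peptide, 20 uM SAM cofactor, 2 h, room temperature, following 15 min enzyme-compound preincubation.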
Hits are given with their value; 0 = inactive; ? = inconclusive; - = no result given; [ ] = another dose, or the depositor's remark. A selection: hits, their analogues and other compounds. The true share with any hit is near 9%. Calls follow the shape of the dose curve; as a rule, active = well fitted curve in the direction sought with a large enough effect; inconclusive = small, poorly fitted or top-dose-only effect, or another doubt; inactive = no such curve, though single readings can be large; an effect the other way counts as inactive or inconclusive.

SMILES	ALOX12 inh	BAZ2B block	PLK1 PBD block	HP1b binding inh	JMJD2A Tudor	G9a inh
CC(C)CCNc1nc(-c2ccc(O)c(C(N)=O)c2)cs1	7.9µM	-	-	-	-	-
CCOC(=O)C1(C)CCN1C(=O)c1cccs1 (stereo not drawn)	0	-	0	-	-	-
COc1ccc(-c2n[nH]c(=S)n2-c2ccc(C)cc2)cc1OC	?	0	0	0	6.31µM	3.98µM
CN(Cc1ccc2nonc2c1)Cc1cn(-c2ccccc2)nn1	0	-	-	-	-	-
O=C(Nc1nnc(SCCC2OCCO2)s1)C1CC(=O)N(c2ccc(F)cc2)C1 (stereo not drawn)	?	?	?	0	0	40µM
O=C(CCCN1C(=O)/C(=C\c2cccs2)SC1=S)Nc1cccc(C(=O)O)c1	0	0	0	0	?	?
O=C(CN1CCCC1)Nc1ccc(Br)cc1	0	50µM	0	?	13µM	4.5µM
COCCCN1C(=O)CC[C@H]2CN(C(=O)c3ccc(CN)cc3)CC[C@H]21	0	-	-	-	-	-
Cc1ccc(NS(=O)(=O)c2ccc(N/N=C/c3ccccc3)c([N+](=O)[O-])c2)c(C)c1	0	-	-	-	-	-
O=S(=O)(NCCCc1ccccc1)c1cccc2nsnc12	0	0	0	0	0	0
COC(=O)c1cc(OC)c(OC)c(OC)c1NC(=O)c1cc(=O)n(C)c(=O)n1C	0	0	-	0	0	28µM
C/C(=N\Nc1ccccc1)c1cccc([N+](=O)[O-])c1	6.3µM	-	-	-	-	-
Cc1c(NP(=O)(Oc2ccccc2F)Oc2ccccc2F)c(=O)n(-c2ccccc2)n1C	0	0	0	0	0	0
NC(=O)c1c(NC(=O)c2ccccc2)sc2c1CCC2	?	?	?	0	0	0
COC(=O)c1ccc2nc(-c3ccc(C)cc3)c(Cc3ccc(C)cc3)n2c1	0	-	0	-	-	-
CCOc1ccccc1N1CCN(C(=O)NC2CCCCC2)CC1	0	0	0	0	0	0
O=C(NC1CCCC1)c1cc(S(=O)(=O)N2CCOCC2)c(Cl)cc1Cl	0	0	0	0	0	0
CS(=O)(=O)c1ccc(Cl)c(NC(=O)CSC(=S)N2CCCC2)c1	0	-	?	0	0	-
Cc1ccc(NC(=O)N2CCCN(S(=O)(=O)c3ccccc3)CCC(=O)NCC2)cc1C	0	-	-	-	-	-
CC(C)Cc1ccc(-c2cc(=O)[nH][nH]2)cc1	0	0	16.8µM	0	0[11.4 µM]	-
CC(C)OC(=O)c1cccnc1SCC(=O)N(C)c1ccccc1	0	0	0	0	0	0
CCCCn1c(=O)[nH]c(=O)c2c1nc(CN1CCN(S(=O)(=O)c3ccccc3)CC1)n2C	0	-	-	-	-	-
N#Cc1ccc(-c2nc(C3CC(=O)N(c4ccc(Cl)cc4)C3)no2)cc1 (stereo not drawn)	12.6µM	-	-	-	-	-
CCOC(=O)c1c(NC(=O)/C=C/C(=O)O)sc(C)c1-c1ccc(C(C)(C)C)cc1	?	?	21µM	0	?	?
CCOC(=O)c1ccc(NC2c3ccccc3C(=O)N2c2ccccn2)cc1 (stereo not drawn)	0	0	0	0	0	50.1µM
SMILES	ALOX12 inh	BAZ2B block	PLK1 PBD block	HP1b binding inh	JMJD2A Tudor	G9a inh
COc1ccc2[nH]cc(C(=O)CNc3nc(C)cs3)c2c1	?	50µM	0	0	0[11.4 µM]	?
CCN(CC)c1cc(C)c2ccccc2n1	?	0	0	0	?	1.1µM
CC(=Nc1ccccc1)C1=C(O)CC(C)(C)CC1=O	?	0	0	0	0	0
O=c1c(-c2ccccc2)c[nH]n1-c1cccc([N+](=O)[O-])c1	0	?	0	0	0	?
Brc1ccccc1C1=Nn2c(nnc2-c2ccco2)SC1	0	0	0	0	0	0
CCCCC(=O)Nc1cc(NC(=O)CC)ccc1Cl	0	0	0	0	0	0
CCN1CCN(C(=S)c2ccc(O)cc2)CC1	?	0	4.7µM	0	0	6.3µM
OC1=C(O)c2nc3ccccc3nc21	0	0	?	0	0	?
COc1ccccc1CN1CCCC(N2CCN(c3ccccc3OC)CC2)C1 (stereo not drawn)	0	0	0	0	0	0
Cc1ccc(C2Cc3cc(O)c(O)cc3CN2)cc1 (stereo not drawn)	0	-	0	?	8.9µM	-
CN1/C(=C\C(=O)COC(=O)CNC(=O)c2ccc3ccccc3c2)C(C)(C)c2ccccc21	0	0	19µM	0	0	?
COc1cc([C@@H]2C[C@H]3CN(c4ccccc4)C(=O)[C@]34CCCN24)cc(OC)c1OC	0	0	0	0	0	-
O=C(N/N=C/c1ccc(Cl)cc1Cl)c1cccc(F)c1	0	0	0	0	0	0[12.7 µM]
COc1ccc(-c2cc(C(=O)N3CCCCCC3)c3ccccc3n2)c(OC)c1	?	0	?	0	0	40µM
COc1ccc(C(=O)NC(C(=O)NCc2ccccc2OC)C(C)C)cc1 (stereo not drawn)	0	0	0	0	0	0
O=c1c2ccccc2c(C=NC2CCS(=O)(=O)C2)c(O)n1-c1ccccc1 (stereo not drawn)	0	-	0	0	0	0
CC(=O)Nc1ccc(Sc2ccccc2C(=O)Nc2ccc(F)cc2)cn1	0	0	18.9µM	?	?	?
C1CNCCOCCNCCN1	0	45µM	0	0	0	0
COc1ccc(-n2c(SCC(=O)N3CCN(c4ccccc4)CC3)nc3c(c2=O)SCC3)cc1	0	0	0	0	0	45µM
COc1cccc(/C=N/n2c(=S)n(C)c3cc(C)c(C)cc32)c1OC	0	0	0	0	0	?
O=C(NC1CC1)c1ccccc1OC1CN(Cc2ccc(C(F)(F)F)cc2)C1	0	-	-	-	-	-
Cc1ccc(-c2nn(CCC(=O)Nc3cccc4ccccc34)c(=O)c3ccccc23)cc1	0	-	-	-	-	-
Cc1ccc(S(=O)(=O)N/N=C/c2cccc3nccnc23)cc1	?	0	0	0	0	-
COc1cccc(-n2ccnc2SCC(=O)Nc2cc(OC)ccc2OC)c1	0	28µM	0	45µM	89µM	?
COc1ccc(C(C)NC(=O)c2noc(-c3ccccc3F)n2)cc1OC (stereo not drawn)	0	-	-	-	-	-
COc1ccc(-n2nc(C(=O)NCC(=O)Nc3ccccn3)c3ccccc3c2=O)cc1Cl	?	?	0	0	31.6µM	0[0.0925 µM]
